Screens (PubChem BioAssay)
A549 viability: kills or reduces viability of A549 cells in Nrf2 counter-screen; actives 0.16% (n = 390,000); AID 504648; Potency, µM (series often up to 46 µM), usual class: inhibitors; A549 ARE-Fluc cells, CellTiter-Fluor viability, 18-24 h
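Cytotoxicity counterscreen: CellTiter-Fluor fluorescence was measured in A549 ARE_Fluc cells after 18-24 h of compound exposure in a concentration series. The subsequent BugLite luminescent read reports ARE-luciferase activity.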
Nrf2 activator: Nrf2 pathway activation; AREc32 ARE-luciferase reporter (MCF7-derived line), luminescence, 24 h; Potency, µM (titrated, usually from 46.1 µM), most hits filed as activators; actives 0.31% (n = 410,000); AID 624171; further: nearly all actives have a fitted effect of over 65% in size
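ARE activation measured as luciferase luminescence (Steady-Glo, 30 min RT) in AREc32_Fluc cells after 24 hr compound exposure at 37 deg C, 5% CO2; cells seeded overnight at 1000/well in OPTI-MEM, 5% FBS.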
Nrf2 block: Nrf2 pathway inhibition | Potency, µM (doses to about 46 µM), usual class: inhibitors | A549 ARE-Fluc reporter, luciferase luminescence, 18-24 h | AID 504444 | actives 2.1% (n = 360,000); further: nearly all actives have a fitted effect of over 60% in size
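Quantitative HTS in A549 cells stably bearing an antioxidant response element-firefly luciferase construct. Inhibition of Nrf2-driven transcription was scored by luminescence after 18-24 h of compound exposure at 37 °C.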
ELG1 repair inh: blocks ELG1-dependent DNA repair in HEK293T cells; AID 504467; HEK293T ELG1-luciferase reporter, luminescence, 16 h; DNA damage induced by 5-fluorouridine; Potency, µM (series often up to 46.1 µM), hits mostly inhibitors; actives 2.3% (n = 330,000); further: nearly all actives have a fitted effect of over 55% in size
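Step one: seed 2,000 cells per well. Step two: pin-transfer compound or DMSO alongside 5-fluorouridine. Step three: incubate 16 hr, 37 °C, 5% CO2. Step four: add ONE-Glo, wait 30 min, read luminescence.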
Numbers stand for hits; i = inactive; ? = inconclusive; nt = not tested or not shown; [ ] = dose if it differs, or a comment. A selection: hits, their analogues and other compounds. The true share with any hit is near 3.7%. The call rests on the fitted dose curve; in most records, active means well fitted curve in the direction sought with a large enough effect; inconclusive means small, poorly fitted or top-dose-only effect, or another doubt; inactive means no such curve, though single readings can be large; an effect the other way counts as inactive or inconclusive.

SMILES	A549 viability	Nrf2 activator	Nrf2 block	ELG1 repair inh
COc1cc(/C=C/C(=O)c2ccc3c(c2)OCO3)cc(OC)c1OC	i	?	i	16.4µM
CCCCCn1c(N)c(-c2nc3ccccc3s2)c2c([N+](=O)[O-])nn(CC)c(=O)c21	i	i	i	2.6µM
Cc1cccc(Cn2c(=O)n(CCc3ccccc3)c(=O)c3sc4ccccc4c32)c1	i	i	i	nt
COc1ccccc1Cc1c(-c2cccc(Cl)c2)nc2ccc(Cl)cn12	nt	i	nt	nt
CCCCN(Cc1ccco1)S(=O)(=O)c1csc(C(N)=O)c1	i	i	i	i
COC(=O)c1ccccc1NC(=O)C(C)c1ccc([N+](=O)[O-])cc1 (configuration not stated)	i	i	?	i
Cn1c2ccccc2c(=O)c2c(=O)n(C3CCCCC3)c(-c3ccco3)nc21	i	i	i	?
COc1ccc(OCCn2cnc3ccccc32)cc1	i	i	i	i
COc1ccc(CCNC(=O)c2sc3nc4n(c(=O)c3c2C)CCCC4)cc1OC	i	i	i	nt
COc1ccc(-c2nc(Cn3c(SCc4cccc(F)c4)nc4cccnc43)c(C)o2)cc1	i	i	20.6µM	nt
CNC(=O)NC(=O)C(C)OC(=O)c1c2c(nc3ccccc13)/C(=C/c1cccs1)CC2 (configuration not stated)	i	i	?	9.2µM
CCN(CC)S(=O)(=O)c1cccc(NC(=O)C(=O)c2c(-c3ccccc3)cc3ccccn23)c1	i	i	?	16.4µM
Cc1nn(Cc2ccc(Cl)cc2Cl)c(C)c1NC(=O)c1ccc(COc2cc(Cl)ccc2Cl)o1	i	i	12µM	?
COc1ccc(-c2cc3nc(C)c(CCC(=O)NCc4ccc(F)cc4)c(C)n3n2)c(OC)c1	i	i	i	26µM
Cc1ccc(C(=O)N(C)CC(=O)Nc2ccc(Cl)c(C(F)(F)F)c2)cc1S(=O)(=O)N1CCCCC1	?	i	5.8µM	?
CC(=O)c1cccc(NC(=O)c2cccc(S(=O)(=O)N3CCOCC3)c2)c1	i	i	i	?
COc1ccccc1NC(=O)C(C)OC(=O)/C=C/c1ccc2ccccc2n1 (configuration not stated)	i	17.8µM	i	?
O=C(CCC(=O)Nc1ccccc1Cl)NNC(=O)C1CCCCC1	i	i	i	?
CC(=O)NC(CCS(C)(=O)=O)C(=O)Nc1cc(Cl)ccc1Cl (configuration not stated)	i	i	i	i
CCc1c(C)nc2ncnn2c1N1CCC(C(=O)N2CCN(c3ccc(F)cc3)CC2)CC1	i	i	nt	23µM
Cc1ccccc1/C=C1\C(=O)Nc2ccc(F)cc21	?	?	2.91µM	i
COc1cc(-n2c(=O)c3ccccc3n(CC(=O)c3ccc(F)cc3)c2=O)cc(OC)c1OC	i	i	i	i
O=C(O)CCN1C(=O)C2C3C=CC(C3)C2C1=O (configuration not stated)	i	i	i	i
Cc1[nH]n(-c2ccc(Cl)cc2)c(=O)c1C(=O)c1ccccc1	?	i	21µM	i
CCn1cnc2c1c(=O)n(CC(=O)NN)c(=O)n2Cc1ccccc1	i	i	i	i
SMILES	A549 viability	Nrf2 activator	Nrf2 block	ELG1 repair inh
CC(=O)c1ccc(N2CCN(C(=O)C3CCN(S(=O)(=O)c4ccc5c(c4)CC(C)N5C(C)=O)CC3)CC2)cc1 (configuration not stated)	i	i	15µM	i
CC1(C)Cc2c(sc3c2c(=N)n(Cc2ccco2)c(=O)n3Cc2ccccc2)CO1	i	i	i	11.6µM
COc1ccc2c(c1)c(C(C)=O)c(C)n2CCc1ccccc1	i	i	13µM	8.2µM
CC(C)C(=O)Nc1ccc(COc2ccccc2CN(Cc2ccccc2)C(=O)OC(C)(C)C)cc1	i	i	?	nt
CCc1nc2ccc(C(=O)NCc3ccc4c(c3)OCO4)cn2c1N(C)Cc1ccc(OC)cc1	nt	i	nt	nt
COc1ccc(CNS(=O)(=O)NCc2ccc(OC)c(OC)c2)cc1	i	i	?	?
O=C(O)C1=CC(=C(c2ccc(O)c(C(=O)O)c2)c2ccc(O)c(C(=O)O)c2)C=CC1=O	nt	nt	nt	i
O=S(=O)(Nc1cccc(-c2cn3cccnc3n2)c1)c1ccc(F)cc1	i	i	16.4µM	i
CN(C)c1ccc(/C=C2\CCC/C(=C\c3ccccc3)C2=O)cc1	i	i	i	?
CN(CC(=O)Nc1ccc(Cl)c(C(F)(F)F)c1)C(=O)c1ccc(OCC2CCCO2)cc1 (configuration not stated)	?	i	16µM	i
Cc1cc(C)c(NC(=O)CSc2nc(COc3ccccc3)nc3ccccc23)c(C)c1	?	i	?	?
CCCOc1ccc(-c2nonc2NC(=O)c2cc(OC)c(OC)c(OC)c2)cc1OCCC	i	i	i	nt
COc1cc(Br)c(C2C(C#N)=C(N)Oc3n[nH]c(-c4cccnc4)c32)cc1OC (configuration not stated)	i	i	i	i
Cc1cc(C)cc(NC(=O)CCS(=O)(=O)c2ccc3c(c2)oc(=O)n3C)c1	i	i	i	nt
Cc1c(NC(=O)C(C)Oc2ccc(Br)cc2)c(=O)n(-c2ccccc2)n1C (configuration not stated)	i	i	i	i
Nc1cc(Br)cc2c1[nH]c(=O)c1ccccc12	nt	i	nt	nt
CCOC(=O)c1cnc2c(ccc3ccccc32)c1Nc1cccc(Cl)c1	i	i	i	nt
O=C(NCc1cccnc1)c1ccc([N+](=O)[O-])cc1	i	i	i	i
Cc1cccn2c(=O)c3cc(C(=O)NCCN4CCOCC4)c(=N)n(Cc4ccc(F)cc4)c3nc12	?	i	16.4µM	i
Cc1ccc(-c2nnc(NCc3nc4ccccc4[nH]3)c3ccccc23)cc1S(=O)(=O)N(C)C	i	i	?	10.3µM
CCCOc1nc2c(c(=O)n(C)c(=O)n2C)n1Cc1cccc2ccccc12	i	i	18.4µM	16.4µM
Cc1c(O)ccc(/C=N/Nc2nc(-c3cccnc3)nc3ccccc23)c1O	i	i	i	5.2µM
O=C(OC(C(=O)Nc1ccc([N+](=O)[O-])cc1Br)c1ccccc1)c1ccccc1 (configuration not stated)	i	i	23.1µM	i
COc1ccccc1N1CCN(CC(O)COc2ccc(C)cc2C(C)(C)C)CC1 (configuration not stated)	i	i	i	nt
Cc1ccccc1NC(=O)C(C)OC(=O)C1CCCO1 (configuration not stated)	nt	i	nt	nt
OCC1OC(n2ccc3c(SCc4ccccc4)ncnc32)C(O)C1O (configuration not stated)	i	i	?	nt
O=C(Nc1cccc(NC(=O)c2cccs2)c1)c1ccc([N+](=O)[O-])o1	i	?	i	16µM
Cc1cc(NC(=O)c2ccc(Cl)c(Cl)c2)ccc1-c1cc2ccccc2oc1=O	i	i	i	nt
CCCCC(=O)NC(c1ccc([N+](=O)[O-])cc1)c1c(O)ccc2ccccc12 (configuration not stated)	?	i	?	25.9µM
